Compounds without any hit were thinned out: in the full panel of roughly 83,000, 20% have a hit.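 Plates (96-well) were seeded with cells, treated with compound at one concentration, and incubated for 48 hours before percent growth was determined.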 A number with no mark means an inactive call. The source made the active and inactive calls. The calls were made as follows: active = growth percent below 10; inactive = the rest.

Assay in all cases: NCI-60 one-dose screen, 48 h (100 = growth as untreated, 0 = no growth, -100 = all killed)
Common to all, as to conditions: 10 µM unless noted

The subject of assay [1] is NCI-H23 lung.
The test system of assay [2] is NCI-H226 lung.
Assay [3] concerns NCI-H322M lung.
For assay [4], the system named is HOP-62 NSCLC.
Assay [5] concerns NCI-H460 lung.
In assay [6] the test system is HOP-92 NSCLC.
For assay [7], the system named is NCI-H522 lung.
The test system of assay [8] is A549/ATCC NSCLC.
The subject of assay [9] is 786-0 renal.
The subject of assay [10] is COLO 205 colon.

In the case of `O=C(COc1ccc(NC(=O)Nc2ccc(Cl)c(Cl)c2)cc1)N=Nc1c(O)[nH]c2ccc(Br)cc12`, the growth is -10.7% (active) in assay [1]; -58.1% (active) in assay [2]; -15.4% (active) in assay [3]; -71.3% (active) in assay [4]; 7.45% (active) in assay [5]; -43.5% (active) in assay [6]. Further, the growth in [7] is -64.7% (active); in [8] it was -45.8% (active); in assay [9], -70.3% (active); in assay [10], -57% (active).

As to `COc1ccc(C(=O)/C=C/c2cc3c(cc2Br)OCO3)cc1S(N)(=O)=O`, the growth in assay [1] is -31.1% (active); in assay [2] it was 13.5%; in assay [3] it was 6.66% (active); in [4] it was -38.4% (active); in assay [5] it was -0.316% (active); in assay [6], 15.4%. Further, the growth in [7] was -46.3% (active); in assay [8] it was 0.453% (active); in assay [9] it was -40.4% (active); in assay [10] it was -69% (active).

In the case of `COc1ccc(C(=O)/C=C/c2ccc(OCc3ccc(F)cc3)c(OC)c2)cc1OC`, the growth was 26.5% in [1]; 46.3% in [2]; 7.43% (active) in [3]; 26.6% in assay [4]; 14.8% in [5]; -14.8% (active) in assay [6]. For the same molecule, the growth was 2.98% (active) in [7], 11.9% in assay [8], 37.4% in assay [9] and 29.9% in assay [10].

`O=C1C(=Nc2ccc(F)c(Cl)c2)c2cccc3cccc1c23`: the growth is 90.9% in assay [1]; 91.9% in [2]; 85.2% in assay [3]; 81.2% in [4]; 78% in assay [5]; 96.9% in [6]. The growth in assay [7] was 104%; in [8], 89.6%; in assay [9], 91.8%; in assay [10], 94%.

Turning to `C=C1CCC2C3(C)COC(c4cc(F)cc(F)c4)OC3CCC2(C)C1CC(O)C1=CCOC1=O` (stereo not given), the growth in [1] is 64.9%; in assay [2], 92.1%; in [3], 95%; in assay [4] it was 90.6%; in [5], 66.3%; in [6], 46.2%. Besides, the growth in assay [7] was 11.9%; in assay [8] it was 75.2%; in assay [9], 30.3%; in [10] it was 59.5%.

Regarding `COc1ccc(-c2cc(C(=O)NCc3ccccc3)nn2-c2ccc(S(C)(=O)=O)cc2)cc1OC`, the growth is 105% in assay [1]; 98.5% in assay [2]; 122% in [3]; 99.7% in [4]; 108% in assay [5]; 73% in assay [6]. Moreover, the growth is 87.4% in [7], 93.8% in assay [8], 98.6% in assay [9] and 116% in [10].

On to `COCOc1cc2c(=O)c(C)c(C(=O)N[C@@H](Cc3ccccc3)C(O)C(=O)NCc3ccccc3)oc2cc1OC` (stereo not given in full), for which the growth was 30% in assay [1]; -40.2% (active) in [2]; 80.6% in assay [3]; 6.54% (active) in assay [4]; -9.86% (active) in assay [5]; 27.8% in assay [6]. Besides, the growth is -11% (active) in assay [7], 51.7% in [8], -0.746% (active) in [9] and 49.5% in assay [10].

For the molecule `N#Cc1ccc(/C=N/NC(=O)c2[nH]c3ccc(Br)cc3c2-c2ccccc2)o1`, the growth in [1] was 3.75% (active); in assay [2] it was 22.9%; in assay [3], 41.3%; in assay [4] it was 16.6%; in assay [5], 1.47% (active); in assay [6], -2.77% (active). Further, the growth in [7] is -36.4% (active); in [8], 12.7%; in assay [9], -1.06% (active); in [10], -25.2% (active).

In the case of `COc1cc(-c2nc3cc(Cl)c(Cl)cc3[nH]2)ccc1OCc1nnc(-c2cccs2)o1`, the growth in assay [1] was 47.4%; in assay [2], 54.7%; in [3] it was 75.3%; in assay [4] it was 77.8%; in [5], 38.8%; in assay [6] it was 69%. Also, the growth is 51.8% in assay [7], 11.7% in [8], 85.8% in assay [9] and 81.9% in assay [10].

With `COc1ccc(-c2nc(SCC(C)C)nc(NCCc3c[nH]c4ccccc34)c2C#N)cc1`, the growth is 73.9% in [1]; 45.1% in [2]; 87.7% in assay [3]; 55.2% in assay [4]; 36.6% in assay [5]; 50.3% in assay [6]. In addition, the growth is 62.5% in assay [7], 76.6% in [8], 56.6% in assay [9] and 76.1% in assay [10].

On to `COc1ccccc1/C=C/C(=O)c1ccc(OC)c(S(N)(=O)=O)c1`, for which the growth in assay [1] is 23.2%; in assay [2], 39.8%; in assay [3] it was 30.5%; in assay [4] it was 13.5%; in assay [5], 5.83% (active); in assay [6], 48.6%. Also, the growth is -9.78% (active) in [7], 5.93% (active) in assay [8], 24% in assay [9] and 1.12% (active) in [10].

For `COc1cc(C2CC(c3cc(OC)c(OC)c(OC)c3)=Nc3c(N)nc(N)nc3N2)ccc1Oc1nc(NCCO)nc(N2CCOCC2)n1` (stereo not given), the growth in assay [1] was 95.8%; in assay [2], 84.2%; in [3] it was 86.2%; in [4], 90.4%; in assay [5], 106%; in assay [6] it was 103%. Also, the growth in assay [7] was 87.2%; in [8] it was 99.2%; in [9], 97.6%; in [10], 110%.

Consider `CSc1ccc(C(=O)Nc2ccc3nn(/C(C#N)=C/c4ccccn4)nc3c2)cc1`, for which the growth in assay [1] is -84% (active); in assay [2] it was -59.2% (active); in [3], 15.4%; in [4] it was -46.2% (active); in assay [5] it was -54.9% (active); in assay [6] it was -48.5% (active). The growth is -87.9% (active) in assay [7], 10.6% in assay [8], -95.5% (active) in assay [9] and -86.1% (active) in assay [10].

(Values after PubChem BioAssay (NCI).)
